Screening results: PubChem BioAssay, National Center for Advancing Translational Sciences (NCATS)
The entries come from a sample that favours hits as a whole.
AmpC detergent: blocks E. coli AmpC beta-lactamase in detergent assay | AmpC hydrolysis of nitrocefin, absorbance 480 nm, 0.01% Triton | Potency, µM (top dose mostly 114 µM), for the others: top-dose activity change, negative = inhibition, most hits filed as inhibitors | 0.041% of 370,000 active | AID 485294;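 further: potency means the concentration at half of the fitted maximal effect; 0% = no-compound wells and -100% = no-enzyme wells; nearly all actives have a fitted effect of over 25% in size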
Target sequence (P00811 whole entry, looked up): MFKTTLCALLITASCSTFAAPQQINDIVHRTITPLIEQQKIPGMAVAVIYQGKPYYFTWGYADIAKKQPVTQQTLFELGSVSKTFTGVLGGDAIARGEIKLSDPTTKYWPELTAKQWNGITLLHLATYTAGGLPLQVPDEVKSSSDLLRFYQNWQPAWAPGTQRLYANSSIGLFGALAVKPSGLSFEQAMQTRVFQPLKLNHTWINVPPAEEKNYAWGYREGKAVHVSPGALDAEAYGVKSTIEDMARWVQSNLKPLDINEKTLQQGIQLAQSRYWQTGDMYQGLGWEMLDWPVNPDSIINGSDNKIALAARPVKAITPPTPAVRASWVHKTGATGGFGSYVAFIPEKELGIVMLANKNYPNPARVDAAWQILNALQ
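20 mM phosphate pH 7.0 + 0.01% (detergent screen) or 0.0001% Triton X-100; 5.3 nM AmpC reagent; cpd preinc 15 min RT; nitrocefin (800 uM stock) to start; A480 q20 s × 4 min; Activity was normalised to no-enzyme and no-compound control wells.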
Shiga inhibitor: Shiga toxin inhibition. Vero cells, Shiga toxin protein synthesis inhibition reporter. inhibition, % at 38.7 µM. 9.2% of 290,000 active. AID 2315; in the data active means inhibition mostly above about 28%, no sharp cut-off; inactive means mostly below about 43%; further: 0% is about no effect
AmpC no deterg: inhibitors of E. coli AmpC beta-lactamase without detergent. AmpC nitrocefin hydrolysis, absorbance 480 nm, 0.0001% Triton. 0.52% of 330,000 active. Potency, µM (highest dose often 57.1 µM), for inactives: top-dose activity change, negative = inhibition, usual class: inhibitors. P00811. AID 485341;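 further: potency means the concentration at half of the fitted maximal effect; plate controls were no compound for no effect and no enzyme for full effect; nearly all actives have a fitted effect of over 20% in size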
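AmpC (5.3 nM in the dispensed reagent) in 20 mM phosphate pH 7.0 with 0.01% (detergent screen) or 0.0001% Triton X-100 was preincubated with compounds for 15 min at room temperature. Nitrocefin was then added from an 800 uM solution, and hydrolysis was followed at 480 nm.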
Cycloheximide cs: counter-screen hit for Shiga toxin inhibitors, cycloheximide. 12% of 300,000 active. cell reporter, cycloheximide protein synthesis inhibition counterscreen. max response, %; in the data active means max response mostly above about 13%, no sharp cut-off; inactive means mostly below about 14%; further: read at 38.3 µM for the half of the compounds with a filed dose; 0% is about no effect
NS1 function inh: inhibitors of influenza NS1 protein function; AID 2326; 0.4% of 270,000 active; Potency, µM (series often up to 46.1 µM), for the others: at the highest dose activity, positive = more growth; calls by dose curve; further: potency means the concentration at half of the fitted maximal effect; actives are rising curves; nearly all actives have a fitted effect of over 50% in size
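Recovery from NS1-induced slow growth read by OD600 in budding yeast switched to galactose assay medium (pH 6.0, -URA) at 1:100 dilution. Compound 23 nl per well; the matching strain lacking NS1 serves as control.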
Numbers without * were called inactive; ? = inconclusive; · = no result shown; [ ] = remark or other dose. Unless noted, the call rests on the fitted dose curve; in most records, active means well fitted curve in the direction sought with a large enough effect; inconclusive means small, poorly fitted or top-dose-only effect, or another doubt; inactive means no such curve, though single readings can be large; an effect the other way counts as inactive or inconclusive.

SMILES | AmpC detergent | Shiga inhibitor | AmpC no deterg | Cycloheximide cs | NS1 function inh
O=C(CC1C(=O)NCCN1C(=O)Nc1ccccc1)Nc1cc(Cl)cc(Cl)c1 (stereo not drawn) | ? | -9 | 212% | -2 | 19%
CC(C)CNC(=O)c1ccc2c(c1)C(=O)N(C1CCCCC1)C2=O | -12% | -3 | -21% | -3 | -4%
O=C(C[n+]1ccc2ccccc2c1)c1ccccc1 | -6% | 39 | -26% | 20* | 5%
O=C(/C=C/c1ccc(Cl)cc1)NCCSc1ccccc1 | -3% | 17 | -22% | 10 | -17%
c1ccc(CCCCNCC2COc3ccccc3O2)cc1 (stereo not drawn) | -3% | -10 | -7% | 7 | ·
COc1cc2oc3cc(C)oc(=O)c3c2cc1OC | -14% | 26 | 11% | 5 | -68%
Cc1c(C(=O)N(C)C(C)c2ccncn2)oc2c(F)cccc12 (stereo not drawn) | -2% | 29 | 4% | 23 | 4%
CC(=O)c1ccc(S(=O)(=O)Nc2cccc(-c3ccc(N4CCOCC4)nn3)c2)cc1 | 0% | · | -7% | · | ·
CN(C)c1nc(NCc2ccccc2)nc(N/N=C/c2ccccc2F)n1 | -7% | -17 | -36% | -3 | 4%
O=C(COC(=O)C1CC1)c1c[nH]c2ccccc12 | ? | 76* | -8% | 57* | -11%
Cc1cc(=O)oc2cc(OCC(=O)NC3(C#N)CCCCC3)c(Cl)cc12 | -20% | · | -15% | · | ·
Cc1ccc(-c2cc(C(=O)Nc3c(C(=O)c4ccc(C)c(F)c4)oc4ccccc34)no2)cc1 | 19% | · | · | · | ·
CCOc1ccc(NC(=O)Cn2c(=O)n(CC(=O)NCc3ccccc3Cl)c(=O)c3sccc32)cc1 | 1% | · | · | · | ·
O=C1NC2(CCCCC2)N=C1c1ccc(F)cc1 | -17% | 30 | -20% | 2 | -31%
COc1ccc(-n2ccn(CC(=O)Nc3ccc(C)cc3C)c(=O)c2=O)cc1 | 25% | · | · | · | ·
Cc1onc(NC(=O)c2ccc(Cl)cc2Cl)c1Br | -4% | 72* | -26% | 42* | -5%
O=C(/C=C/c1ccccc1Cl)Nc1ccncc1 | -5% | 67* | 15% | 25* | -79%
CCOc1ccc(OCc2ccc(C(=O)NC(C)(C)C)o2)cc1 | 2% | 37* | 27% | 12 | -3%
CC(C)CC(=O)Nc1ccc(N2CCN(S(C)(=O)=O)CC2)cc1 | -7% | 26 | -23% | -3 | -9%
Cc1ccc(C)n1-c1nnc(N2CCCC(C(=O)NCc3ccc(F)cc3)C2)s1 (stereo not drawn) | -4% | · | · | · | ·
O=C(Cn1ccc([N+](=O)[O-])n1)Nc1nc2ccccc2s1 | -9% | 86* | -37% | 26 | ·
Cc1c(Cl)cnc(NC(=O)COC(=O)c2ccc3ncsc3c2)c1Cl | -6% | 60* | -15% | 34* | 16%
COc1ccccc1NC(=O)C(=O)N1CCCC1 | ? | 60* | -1% | 19* | ·
CCOC(=O)C1(Cc2ccccc2C)CCCN(C(=O)c2ccoc2)C1 (stereo not drawn) | 2% | 71* | 66% | 44* | -5%
CSc1ccc(/C=C(\C#N)C(=O)Nc2cccc(C)c2)cc1 | -7% | 36 | -45% | 22* | 1%
SMILES | AmpC detergent | Shiga inhibitor | AmpC no deterg | Cycloheximide cs | NS1 function inh
O=[N+]([O-])c1ccc(O)c(/C=N/Nc2ccccn2)c1 | -8% | 29 | -23% | 22* | -28%
O=C(CCC1CCCN(C(=O)Cc2cccc(F)c2)C1)N1CCN(c2ccccn2)CC1 (stereo not drawn) | 3% | 71* | 13% | 50* | 0%
O=C(O)[C@@H]1[C@@H](C(=O)NCc2ccccn2)[C@@H]2C=C[C@@H]1O2 | · | · | · | · | -1%
O=C(Nc1ccccc1)c1cccn(Cc2ccccc2)c1=O | -5% | 98* | 49% | 34* | 0%
Cc1cccc(C)c1Nc1nnc(SCC(=O)c2ccc3c(c2)NC(=O)CO3)s1 | -4% | 20 | 25µM* | -3 | ?
COc1ccc(C2=C(SC)CC2=NC(C)(C)C)cc1 | -1% | 30 | -11% | 13* | 2%
C/C(=N\NC(=O)c1ccccc1O)c1cccs1 | 5% | 56* | -41% | 32* | -19%
CCCOc1ccc(/C=N/NC(=S)Nc2ccccc2[N+](=O)[O-])c(O)c1 | -9% | 75* | -45% | 93* | 21%
CCC(C)NC(=O)c1cnn2c(C)c3c(nc12)CCCC3 (stereo not drawn) | -4% | 14 | -3% | 1 | -89%
CCc1ccc(CNC(=O)CSCc2cnn(-c3ccccc3)c2-n2cccc2)cc1 | 16% | · | · | · | ·
COCCNc1c(-c2ccc(OC)c(OC)c2)nc2ccc(Cl)cn12 | -1% | -11 | -41% | -5 | -2%
COCCNC(=S)N1CCN(Cc2ccc3c(c2)OCO3)CC1 | -4% | -9 | -5% | -2 | 11%
O=C(CC1Nc2ccccc2NC1=O)c1ccccc1 (stereo not drawn) | -19% | 46 | -41% | 31* | -11%
Cc1ccc(NC(=O)N2CCc3c(sc4c3CCCC4)C2c2ccccc2)cc1F (stereo not drawn) | 4% | · | · | · | ·
CN(CC(=O)NC1(C)CCS(=O)(=O)C1)S(=O)(=O)c1ccc(Cl)cc1 (stereo not drawn) | 0% | · | -17% | · | ·
Cn1c(O)c(N=NC(=O)c2ccco2)c2ccccc21 | -1% | 145* | -11% | 44* | -10%
O=C(NCCS(=O)(=O)N1CCCCCC1)c1ccc(F)cc1 | -6% | · | -12% | · | ·
CCOC(=O)N1CCN(C(=O)C2CCC(=O)N(Cc3cccc(C(F)(F)F)c3)C2)CC1 (stereo not drawn) | -2% | -7 | 101% | -2 | -4%
Cc1ccc(NC(=O)CSCC(=O)N2CCN(C(=O)c3ccco3)CC2)cc1 | -16% | · | -16% | · | ·
Cc1ccnc(NC(=O)COc2ccc(Cl)cc2)n1 | -8% | 41 | -8% | 25* | 0%
CCOC(=O)c1cnc2cc3c(cn2c1=O)CCCC3 | 0% | 55* | -26% | 28* | -7%
CCC(=O)Nc1ccc(NC(=O)CSc2nnnn2-c2ccc3c(c2)OCCO3)cc1 | -1% | 2 | -10% | -2 | ·
Cc1ccc(-c2cc3nn(-c4ccccc4)c(N)c3c(=O)o2)cc1 | ? | 76* | -7% | 40* | -14%
O=C(Nc1nc(-c2ccc(Br)cc2)ns1)c1ccccc1F | -4% | · | · | · | ·
CCCNC(=O)C(=O)N/N=C/c1ccc(OCc2ccccc2)cc1 | 0% | -14 | -2% | -1 | ·
O=C(C1=C(O)C(=O)N(CCN2CCOCC2)C1c1ccc(F)cc1)c1cccs1 (stereo not drawn) | -6% | -1 | -10% | -1 | -1%
O=C(CSc1ccc(-c2cccc([N+](=O)[O-])c2)nn1)N1CCCCCC1 | 3% | 33 | 15% | 19* | ·
CC1=CC(=C2C(=O)c3ccccc3C2=O)C=C(C)N1Cc1ccco1 | 0% | 66* | 71% | 37* | -43%
